A selection: hits, their analogues and other compounds. The true share with any hit is near 1.8%.
Exocytosis inh – lytic granule exocytosis inhibition | 360,000 compounds, 0.66% hits | inhibition, % at 10 µM | TALL-104 LAMP-1 surface exposure, flow cytometry; cells stimulated with thapsigargin and PMA;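 active means inhibition above about 55%, limit read from the data; inconclusive means no clear call, values can overlap the other calls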
Myeloid diff 2 – compounds promoting myeloid differentiation; calls only at 10 µM; 360,000 compounds, 1% hits; ER-HoxA9 myeloid progenitors, lysozyme-GFP differentiation, flow cytometry; AID 624256;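 active means normalized GFP-positive differentiation at or above the plate's own cutoff, the solvent-only control mean plus 3 SD; inconclusive means no clear call, values can overlap the other calls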;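 further: cells exposed to compound for four days before flow analysis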
ABCB6 inh MLPCN – blocks the human ABCB6 transporter; Q9NP58; K562-ABCB6 porphyrin accumulation, flow cytometry, 1 h; active compounds read low; fluorescence ratio to DMSO, % at 10 µM; 360,000 compounds, 0.19% hits; AID 602162;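 active means fluorescence ratio to DMSO below 75%, the collection mean minus 3 SD; inconclusive means too few cells collected in the well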;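 further: signal is porphyrin accumulated inside mitochondria; lower ratio means ABCB6 inhibition with less porphyrin fluorescence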
ABCB6 inh CP1 – blocks the human ABCB6 transporter; shares compounds with ABCB6 inh MLPCN; AID 602430; 700 tested, under 10 active; ratio response (% of DMSO), % at 10 µM; K562-ABCB6 porphyrin accumulation, flow cytometry, 1 h; active compounds read low;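 active means repeat-averaged ratio response below 75% of DMSO, the collection mean minus 3 SD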;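 further: median porphyrin fluorescence at 575 nm with 488 nm excitation from mitochondria; lower ratio means less porphyrin signal so ABCB6 inhibition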
Of the large screens only hits and unclear results are named; the others gave an inactive call (follow-up assays come after a bar, where shown).

CNc1c2cccc(C)c2nc2c(C(=O)NCCN(C)C)cccc12	none (no result: Myeloid diff 2)
CCCc1ccc(OCCNC(C)=O)cc1	ABCB6 inh MLPCN 68.0 | ABCB6 inh CP1 inactive
CN1CCc2c(sc(/N=C/c3cc(Cl)ccc3O)c2C#N)C1	none
Cc1oc(-c2cccc(Cl)c2)nc1CS(=O)(=O)CC(=O)NCCCN1CCOCC1	none
O=C1NC[C@@H](CCCCN2CCN(CCC3CCCCC3)C(=O)C2=O)N(CCC2CCCCC2)C1=O	none
O=C(Nc1ccc(F)cc1F)c1cc(Cl)sc1Cl	none
O=c1cc(CSc2nnnn2-c2ccccc2)nc2nc[nH]n12	ABCB6 inh MLPCN 64.0 | ABCB6 inh CP1 inactive
Cc1cccc(C)c1NS(=O)(=O)c1ccc(-c2cnc(C3CC3)o2)cc1	Myeloid diff 2 inconclusive
CC1CN(CCc2ccccc2)c2nc3c(c(=O)n(C)c(=O)n3C)n2C1 (centres undefined)	none
COc1cc2c(C(=O)NCCN(C)C)cn(CC(C)C)c(=O)c2cc1OC	ABCB6 inh MLPCN 69.0 | ABCB6 inh CP1 inactive
CN(Cc1ccccc1)Cc1nc2c(c(=O)n(C)c(=O)n2C)n1Cc1ccc(F)cc1	ABCB6 inh MLPCN 63 | ABCB6 inh CP1 inactive
COc1ccc(OC)c(S(=O)(=O)NC(=O)C2(C)CCN2C(=O)Cc2ccccc2Cl)c1 (centres undefined)	none | ABCB6 inh CP1 inactive
O=C(c1cccs1)N1CCC(c2nc3c(nnn3Cc3c(Cl)cccc3Cl)c(=O)[nH]2)CC1	none | ABCB6 inh CP1 inactive
O=C(NCCN1CCOCC1)c1ccc(/C=C2\Sc3ccccc3N(Cc3ccccc3F)C2=O)cc1	Myeloid diff 2 inconclusive

Screens deposited in PubChem by NMMLSC.
